Experimental data: PubChem BioAssay (NCATS)
Results filed as inconclusive are left out. Calls of active or inactive are those of the source. Calls come from the whole dose curve; as a rule, active = well fitted curve in the direction sought with a large enough effect; inconclusive = small, poorly fitted or top-dose-only effect, or another doubt; inactive = no such curve, though single readings can be large; an effect the other way counts as inactive or inconclusive.

What was measured:
[1] = BET inhibitor-based combinations targeting novel dependencies in MECOM-rearranged (r) AML: SET-2 cell line (AID 2202231); settings: SET-2 AML cells viability, CellTiter-Glo luminescence, 48 h; viability: active compounds read low, concentration not given here; note: nearly all actives have a fitted effect of over 35% in size;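 for viability: plate controls were DMSO treated cells for no effect and wells without cells for full effect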
Summary of the method: (§1)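 Here, 11-point titrations of each agent were applied to 500 seeded cells and incubated 48 hr; CellTiter-Glo signal, scaled against DMSO and empty wells, was integrated as AUC, then Z-scored within the individual line.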

[2] = BET inhibitor-based combinations targeting novel dependencies in MECOM-rearranged (r) AML: OCI-AML3 cell line (AID 2202232); settings: CellTiter-Glo luminescence, 48 h; Potency: OCI-AML3 viability; series mostly up to 46 µM; note: nearly all actives have a fitted effect of over 35% in size
Summary of the method: as §1

[3] = BET inhibitor-based combinations targeting novel dependencies in MECOM-rearranged (r) AML: MV-4-11 cell line (AID 2202233); settings: MV-4-11 AML viability, CellTiter-Glo luminescence, 48 h; series mostly up to 46 µM; note: nearly all actives have a fitted effect of over 45% in size
Summary of the method: (§2)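 Normalized to DMSO and empty-well controls, the luminescence data from CellTiter-Glo after 48 hr drug exposure were fitted across 11 concentrations. Reported metrics are area under the dose-response curve and its Z-transformed form.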

[4] = BET inhibitor-based combinations targeting novel dependencies in MECOM-rearranged (r) AML: HNT-34 cell line (AID 2202234); settings: HNT-34 AML viability, CellTiter-Glo luminescence, 48 h; series mostly up to 46 µM; note: nearly all actives have a fitted effect of over 35% in size
Summary of the method: as §2

[5] = BET inhibitor-based combinations targeting novel dependencies in MECOM-rearranged (r) AML: UCSD-AML1 cell line (AID 2202235); settings: UCSD-AML1 AML cells viability, CellTiter-Glo, 48 h; series mostly up to 46 µM; note: nearly all actives have a fitted effect of over 40% in size
Summary of the method: as §2

[6] = BET inhibitor-based combinations targeting novel dependencies in MECOM-rearranged (r) AML: AML-191 cell line (AID 2202236; note: nearly all actives have a fitted effect of over 35% in size); settings: AML-191 viability, CellTiter-Glo luminescence, 48 h; series mostly up to 46 µM
Summary of the method: as §1

[7] = BET inhibitor-based combinations targeting novel dependencies in MECOM-rearranged (r) AML: AML-194 cell line (AID 2202237; note: nearly all actives have a fitted effect of over 40% in size); settings: AML-194 (MECOM-r AML) viability, CellTiter-Glo, 48 h; series mostly up to 46 µM
Summary of the method: as §1
Potency is the fitted concentration of half-maximal effect.

N#Cc1cccnc1N1CCN(C(=O)c2cccc(Cc3n[nH]c(=O)c4ccccc34)c2)CC1
active: Potency [1] 296 nM | Potency [2] 166 nM | Potency [3] 59 nM | Potency [4] 37.2 nM | Potency [5] 83.3 nM | Potency [6] 118 nM

COc1ccc(-c2nc(N3CCOCC3)c3sc(CN(C)c4ncc(C(=O)NO)cn4)cc3n2)cn1
active: Potency [1] 29.5 nM | Potency [2] 33.2 nM | Potency [3] 23.5 nM | Potency [4] 41.7 nM | Potency [5] 29.5 nM | Potency [6] 46.8 nM

C[C@H]1[C@H](C)CC[C@]2(C(=O)O)CC[C@]3(C)C(=CC[C@@H]4[C@@]5(C)CC[C@H](O)C(C)(C)[C@@H]5CC[C@]43C)[C@H]12
inactive: viability [1] 102% | Potency [2] | Potency [3] | Potency [4] | Potency [5] | Potency [6] | Potency [7]

COc1cc2c(cc1O)CCN[C@]21CS[C@@H]2c3c(OC(C)=O)c(C)c4c(c3[C@H](COC1=O)N1[C@@H]2[C@H]2c3c(cc(C)c(OC)c3O)C[C@@H]([C@@H]1O)N2C)OCO4
active: Potency [1] 9.6 nM | Potency [2] 9.6 nM | Potency [3] 4.3 nM | Potency [4] 8.5 nM | Potency [5] 9.6 nM | Potency [6] 9.6 nM

O=C(/C=C/c1ccc(CN(CCO)CCc2c[nH]c3ccccc23)cc1)NO
active: Potency [1] 166 nM | Potency [2] 132 nM | Potency [3] 93.4 nM | Potency [4] 148 nM | Potency [5] 132 nM | Potency [6] 148 nM | Potency [7] 0.332 µM

C=C1C(=O)O[C@@H]2[C@H]3O[C@]3(C)CC/C=C(\C)CC[C@@H]12
active: Potency [1] 11800 nM | Potency [2] 6610 nM | Potency [3] 5250 nM | Potency [4] 7420 nM | Potency [5] 10500 nM | Potency [6] 9340 nM | Potency [7] 11.8 µM
